Measured values taken from PubChem BioAssay (NCATS).
Where “and” joins values, the source holds several entries; their conditions need not be identical. Equal values may be shown once. Records with an inconclusive call do not appear. Calls of active or inactive are those of the source. Calls come from the whole dose curve; as a rule, active = well fitted curve in the direction sought with a large enough effect; inconclusive = small, poorly fitted or top-dose-only effect, or another doubt; inactive = no such curve, though single readings can be large; an effect the other way counts as inactive or inconclusive. Numbered stars: 1 amine (or outer) side, 2 acyl side, 3 side chain; on linkers, the order of the positions; unused ones are H or OH. Bridge positions count the residues as written; N and C are the ends. Square brackets hold non-standard residues; d marks the D form. Peptide text beside a SMILES is read from it. * marks the point of attachment. pTerphenylCO(4''-OnC5H11) = CCCCCOc1ccc(-c2ccc(-c3ccc(C(=O)*)cc3)cc2)cc1; Orn(4R-OH,5R-OH) = O=C([C@H](C[C@@H](O)[C@@H](O)N[*:3])N[*:1])[*:2]; hTyr(3S-OH,4S-OH) = N[C@H](C(=O)O)[C@H](O)[C@@H](O)c1ccc(O)cc1; Pro(3S-OH,4S-Me) = C[C@H]1CN[C@H](C(=O)O)[C@H]1O; Hyp = O=C(O)[C@@H]1C[C@@H](O)CN1

Columns and labels:
[1] = molecular target: Cellular tumor antigen p53 (Homo sapiens) (UniProt P04637); test: Primary qHTS for small molecule compounds that upregulate eGFP-tagged delta133p53alpha (in N-terminal) cells. (AID 2060322); conditions: NCI-H358 eGFP-delta133p53alpha fluorescence, 24 h; activation: stronger effect = higher value; note: nearly all actives have a fitted effect of over 75% in size; note: potency is the fitted concentration of half-maximal effect;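 for activation: cells pre-induced with doxycycline then dosed without doxycycline; series mostly up to about 56 µM; 0% = DMSO vehicle and 100% = reference activator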
Outline: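 NCI-H358 cells pre-induced 24 h with 10 ng/ml doxycycline for eGFP-delta133p53alpha, plated dox-free and exposed 24 h at 37C to titrated compounds. Fixed, Hoechst-stained; gated GFP peak intensity by laser scanning cytometry, normalized to DMSO (0%) and 57.5 uM 5-azacytidine (100%).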

[2] = molecular target: Aldehyde dehydrogenase, mitochondrial (Homo sapiens) (UniProt P05091); test: qHTS for Inhibitors of the Aldehyde Dehydrogenase Family (ALDH2) Primary screen (AID 2061308);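 note: plate controls were vehicle for no effect and reference inhibitor for full effect; nearly all actives have a fitted effect of over 55% in size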
[3] = molecular target: Retinaldehyde dehydrogenase 3 (Homo sapiens) (UniProt P47895); test: qHTS for Inhibitors of the Aldehyde Dehydrogenase Family (ALDH1A3) Validation screen (AID 2061312); note: % is set by controls: 0 for no effect and ±100 for the full control effect; nearly all actives have a fitted effect of over 45% in size
[4] = molecular target: Retinaldehyde dehydrogenase 3 (Homo sapiens) (UniProt P47895); test: qHTS for Inhibitors of the Aldehyde Dehydrogenase Family (ALDH1A3) Primary screen (AID 2061315);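 note: plate controls were DMSO vehicle for no effect and reference inhibitor for full effect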

Chain of Cellular tumor antigen p53 (Homo sapiens) (P04637 whole entry, looked up): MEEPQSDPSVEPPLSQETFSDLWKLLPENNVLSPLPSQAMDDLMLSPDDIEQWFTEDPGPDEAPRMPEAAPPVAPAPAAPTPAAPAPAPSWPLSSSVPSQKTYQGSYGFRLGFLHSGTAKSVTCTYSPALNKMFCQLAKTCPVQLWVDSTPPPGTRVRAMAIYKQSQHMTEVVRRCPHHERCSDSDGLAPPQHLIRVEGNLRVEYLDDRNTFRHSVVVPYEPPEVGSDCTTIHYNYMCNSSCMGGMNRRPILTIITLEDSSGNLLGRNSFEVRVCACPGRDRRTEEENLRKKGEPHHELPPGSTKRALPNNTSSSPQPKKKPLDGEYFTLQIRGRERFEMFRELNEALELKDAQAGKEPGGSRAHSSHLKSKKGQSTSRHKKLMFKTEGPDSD

O=C(NC1CCN(CC(F)(F)F)CC1)c1ccc(-c2cccc(F)c2)nc1
inactive: activation [1] -16.7% | Potency [2] | Potency [3] | Potency [4]

Cc1cc(-c2nncc3c(C(C)(C)C)c(OCc4ncnn4C)nn23)no1
inactive: activation [1] 6.68% | Potency [2] | Potency [3] | Potency [4]

CN1CCN(C2=Nc3ccccc3Nc3ccc(Cl)cc32)CC1
inactive: activation [1] 8.59% | Potency [2] | Potency [3] | Potency [4]

COc1ccc(-c2nc(-c3ccc(-c4cccc(Cl)c4)o3)[nH]c2-c2ccc(OC)cc2)cc1
inactive: activation [1] -3.82% | Potency [2] | Potency [3] | Potency [4]

CC(C)C(=O)c1cn(CC(=O)COc2ccc(Oc3ccccc3)cc2)c2ccc(C(=O)O)cc12
inactive: activation [1] 6.68% | Potency [2] | Potency [3] | Potency [4]

CC(C)(C)c1ccc2c(c1)CC[C@H]2NC(=O)Nc1cccc2[nH]ncc12
inactive: activation [1] -6.68% | Potency [2] | Potency [3] | Potency [4]

O=C1N=C(N2CCOCC2)CN1c1ccc(Cl)cc1
inactive: activation [1] -6.21% | Potency [2] | Potency [3] | Potency [4]

Cc1cc(CN)cc(C)c1NC(=O)c1ccc(-c2cc(Cl)ccc2Cl)o1
inactive: activation [1] 6.68% | Potency [2] | Potency [3] | Potency [4]

O=C(O)[C@H](Cc1ccccc1)Oc1ccc(-c2ccccc2)cc1
inactive: activation [1] -3.34% | Potency [2] | Potency [3] | Potency [4]

CC1(C)CCC(C)(C)c2cc(C#Cc3ccc(C(=O)O)cc3)ccc21
inactive: activation [1] -5.25% | Potency [2] | Potency [3] | Potency [4]

CN(C1CCc2c(c3ccccc3n2CC(=O)O)C1)S(=O)(=O)c1ccc(F)cc1 (centres undefined)
inactive: activation [1] -3.55% and 0% and -0.955% | Potency [2] | Potency [3] | Potency [4]

O=C(CC(c1ccccc1)c1ccccc1)N1CCN(C(c2ccccc2)c2ccccc2)CC1
inactive: activation [1] 2.86% | Potency [2] | Potency [3] | Potency [4]

CC(C)(C)c1ccc(-c2nc3c(N4CCN(Cc5ccc6nccnc6c5)CC4)cccc3[nH]2)cc1
inactive: activation [1] -2.86% | Potency [2] | Potency [3] | Potency [4]

CC(=O)SCC(=O)c1ccc(NS(=O)(=O)c2ccc(OCCCN(C)C)cc2)nc1
inactive: activation [1] 10% | Potency [2] | Potency [3] | Potency [4]

CS(=O)(=O)c1ccc([C@@H](O)[C@@H](CF)NC(=O)C(Cl)Cl)cc1
inactive: activation [1] -2.82% and -2.86% | Potency [2] | Potency [3] | Potency [4]

N=C(N)c1ccc2nc(-c3cc(CC(=O)NC(CC(=O)O)C(=O)O)cc(-c4cc(S(N)(=O)=O)ccc4O)c3O)[nH]c2c1 (centres undefined)
inactive: activation [1] -8.59% | Potency [2] | Potency [3] | Potency [4]

NC(=O)c1cccc2[nH]c(-c3ccc(C4CCCN4)cc3F)nc12 (centres undefined)
inactive: activation [1] 0% | Potency [2] | Potency [3] | Potency [4]

O=C(NCCCc1ccccc1)C1CCC(CNS(=O)(=O)c2cccc3nsnc23)CC1 (centres undefined)
inactive: activation [1] -3.34% | Potency [2] | Potency [3] | Potency [4]

Cc1cc(NC(=O)NCCN2CCC(O)(Cc3ccccc3)CC2)c2ccccc2n1
inactive: activation [1] 3.34% | Potency [2] | Potency [3] | Potency [4]

CC(C)C[C@@H](C(=O)N[C@@H](Cc1ccc(OCc2ccccc2)cc1)C(=O)NC(C)(C)C)N(C)Cc1ccc(C(C)(C)C)cc1
inactive: activation [1] -1.91% | Potency [2] | Potency [3] | Potency [4]

Cc1nc(C#Cc2ccnc(Cl)c2)c(C)n1-c1ccc(F)cc1
inactive: activation [1] -12.9% | Potency [2] | Potency [3] | Potency [4]

COc1cc(NC(=O)c2cc(C3CC3)on2)c(OC)cc1Cl
inactive: activation [1] -12.4% | Potency [2] | Potency [3] | Potency [4]

Cc1cccc2c1CC[C@H](CN1CCC(c3c(Cl)cccc3Cl)CC1)C[C@@H]2O
inactive: activation [1] 11.9% and -7.16% | Potency [2] | Potency [3] | Potency [4]

CC1(C)CC(NC(=O)C(=O)Nc2ccc(Br)cc2)CC(C)(C)N1
inactive: Potency [2] | Potency [3] | Potency [4]
active: Potency [1] 13.5 µM

COC1CCN(c2cccc(-c3cc(NC(C)=O)nc(-n4nc(C)cc4C)n3)n2)CC1
inactive: activation [1] -8.59% | Potency [2] | Potency [3] | Potency [4]

O=C(Nc1ccc(S(=O)(=O)Nc2ccccc2Cl)c(Cl)c1)c1ccccn1
inactive: activation [1] 15.8% | Potency [2] | Potency [3] | Potency [4]

O=C(NCCCN1CCC2(CC1)OCc1ccccc12)[C@H]1CCCN1Cc1ccccc1
inactive: activation [1] 0.477% | Potency [2] | Potency [3] | Potency [4]

C[C@@H]([C@@H](O)c1ccc(O)cc1)N1CCC(O)(c2ccccc2)CC1
inactive: activation [1] 5.25% | Potency [2] | Potency [3] | Potency [4]

O=C(CCCCC1CCCCC1)N1CCC(c2cnc[nH]2)CC1
inactive: activation [1] -1.91% | Potency [2] | Potency [3] | Potency [4]

CC(C)n1c(=O)c(C(=O)NC2CC3CCC(C2)N3C[C@@H](O)CN(C)S(C)(=O)=O)cc2ccccc21 (some centres undefined)
inactive: activation [1] -10.5% | Potency [2] | Potency [3] | Potency [4]

CC(C)C(CO)Nc1nc(Nc2cc(N)cc(Cl)c2)c2ncn(C(C)C)c2n1 (centres undefined)
active: Potency [1] 30.1 µM
inactive: Potency [2] | Potency [3] | Potency [4]

CN1CCN(c2nc(-c3ccc(C(=O)NC4(C(=O)NCC#N)CCCCC4)cc3)cs2)CC1
inactive: activation [1] -19.1% | Potency [2] | Potency [3] | Potency [4]

COc1ccccc1CN[C@H]1CCCN[C@H]1c1ccccc1
inactive: activation [1] -3.82% | Potency [2] | Potency [3] | Potency [4]

COc1cc(CCc2cc(NC(=O)c3ccc(N4CC(C)NC(C)C4)cc3)n[nH]2)cc(OC)c1 (centres undefined)
inactive: activation [1] 3.34% | Potency [2] | Potency [3] | Potency [4]

O=C1CC2(CCCC2)[C@H](O)C(=O)N1CCCCN1CCN(c2ncccn2)CC1
inactive: activation [1] 4.77% | Potency [2] | Potency [3] | Potency [4]

CCOC(=O)N1CCC(NCCNC(=O)c2ccccc2C)CC1
inactive: activation [1] 6.68% | Potency [2] | Potency [3] | Potency [4]

CCOc1ccc(C(Nc2ccccn2)c2ccc3ccc(C)nc3c2O)cc1C (centres undefined)
inactive: activation [1] 19.6% | Potency [2] | Potency [3] | Potency [4]

CNC(C)C(=O)NC(C(=O)N1CCCC1c1nc(C(=O)c2ccc(F)cc2)cs1)C1CCCCC1 (centres undefined)
inactive: activation [1] 17.2% | Potency [2] | Potency [3] | Potency [4]

Nc1nc(CC(=O)Nc2ccc(CCNCC(O)c3ccccc3)cc2)cs1 (centres undefined)
inactive: activation [1] -11% | Potency [2] | Potency [3] | Potency [4]

CC(C)(F)C[C@@H](N[C@@H](c1ccc(-c2ccc(S(C)(=O)=O)cc2)cc1)C(F)(F)F)C(=O)NC1(C#N)CC1
inactive: activation [1] -8.11% | Potency [2] | Potency [3] | Potency [4]

COc1ccc(C#Cc2ccc(C(=O)N3CCC[C@@H](CO)C3)cc2)cc1
inactive: activation [1] -13.8% | Potency [2] | Potency [3] | Potency [4]

Cn1nc(C(C)(C)C)cc1C(=O)NC(Cc1cccc(Cl)c1)C(=O)NCC#N (centres undefined)
inactive: activation [1] -4.3% | Potency [2] | Potency [3] | Potency [4]

O=C(c1ccccn1)c1cnn2c(-c3ccncc3)ccnc12
inactive: activation [1] -7.16% | Potency [2] | Potency [3] | Potency [4]

CCCCCOc1ccc(-c2ccc(-c3ccc(C(=O)N[C@H]4C[C@@H](O)[C@@H](O)NC(=O)[C@@H]5[C@@H](O)[C@@H](C)CN5C(=O)[C@H]([C@@H](C)O)NC(=O)[C@H]([C@H](O)[C@@H](O)c5ccc(O)cc5)NC(=O)[C@@H]5C[C@@H](O)CN5C(=O)[C@H]([C@@H](C)O)NC4=O)cc3)cc2)cc1 ({pTerphenylCO(4''-OnC5H11)}-[Orn(4R-OH,5R-OH)]T[Hyp][hTyr(3S-OH,4S-OH)]T[Pro(3S-OH,4S-Me)]; lactam 1-C)
inactive: activation [1] 22.9% | Potency [2] | Potency [3] | Potency [4]

COc1cc2c(cc1OC)-c1[nH]nc(Nc3cccc(F)c3)c1C2
inactive: activation [1] 6.68% | Potency [2] | Potency [3] | Potency [4]

CCC(=O)N1CCOc2c(cc(-c3ccc(OC)c(OC)c3)cc2OC[C@H]2CCCN(C)C2)C1
inactive: activation [1] -0.477% | Potency [2] | Potency [3] | Potency [4]

C=CC(=O)N1CCN(C(=O)c2cc(-c3cc(Cl)ccc3Cl)c(Cl)cc2OC)CC1
inactive: activation [1] -7.64% | Potency [2] | Potency [3] | Potency [4]

COC(=O)c1ccc2c(c1)nc(NC(=O)c1ccccc1)n2CCCc1ccccc1
inactive: activation [1] -10% | Potency [2] | Potency [3] | Potency [4]

CCOC(=O)CCC(=O)O[C@H]1[C@H](O[C@@H]2[C@@H](C)[C@H](O[C@H]3C[C@@](C)(OC)[C@@H](O)[C@H](C)O3)[C@@H](C)C(=O)O[C@H](CC)[C@@](C)(O)[C@H](O)[C@@H](C)C(=O)[C@H](C)CC2(C)O)O[C@H](C)C[C@@H]1N(C)C (some centres undefined)
inactive: activation [1] 9.55% | Potency [2] | Potency [3] | Potency [4]

Oc1ccc([C@H]2COc3cc(O)ccc3C2)cc1
inactive: activation [1] -10.5% | Potency [2] | Potency [3] | Potency [4]

CCCCCCOc1cc2c(cc1N(C)c1ncc(C(=O)O)cn1)C(C)(C)CCC2(C)C
inactive: activation [1] -3.82% | Potency [2] | Potency [3] | Potency [4]

FC(F)(F)c1nnc2c(Sc3ccccc3)nc3ccc(Cl)cc3n12
inactive: activation [1] 29.1% | Potency [2] | Potency [3] | Potency [4]

COc1ccc(CCc2nc3cc(-c4c(C)noc4C)ccc3n2C[C@H](C)N2CCOCC2)cc1Cl
inactive: activation [1] 20.1% | Potency [2] | Potency [3] | Potency [4]

O=C(NC/C=C/CN1CCN(c2cccc(Cl)c2Cl)CC1)c1ccc(-c2ccccn2)cc1
inactive: activation [1] 6.68% | Potency [2] | Potency [3] | Potency [4]

COc1ccc2c(c1O[C@H]1CCNC1)CCC2
inactive: activation [1] -0.955% | Potency [2] | Potency [3] | Potency [4]

CCCn1c(=O)c2[nH]c(-c3ccc(OCC(=O)O)cc3)nc2n(CCC)c1=O
inactive: activation [1] -5.73% | Potency [2] | Potency [3] | Potency [4]
